Results on 40 sequences are retold here after the supplement of paper PMC10681739.
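For RUNX1 binding intensity (PBM fluorescence) in presence of ETS1, normalised to RUNX1-only experiment in this document: Full-length recombinant human ETS1 or RUNX1 bound to double-stranded 36-bp genomic probes on microarrays, detected by protein-specific primary antibody and Alexa488 secondary, spot fluorescence as median of four replicate spots.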

RUNX1, sequence (Q01196 whole entry): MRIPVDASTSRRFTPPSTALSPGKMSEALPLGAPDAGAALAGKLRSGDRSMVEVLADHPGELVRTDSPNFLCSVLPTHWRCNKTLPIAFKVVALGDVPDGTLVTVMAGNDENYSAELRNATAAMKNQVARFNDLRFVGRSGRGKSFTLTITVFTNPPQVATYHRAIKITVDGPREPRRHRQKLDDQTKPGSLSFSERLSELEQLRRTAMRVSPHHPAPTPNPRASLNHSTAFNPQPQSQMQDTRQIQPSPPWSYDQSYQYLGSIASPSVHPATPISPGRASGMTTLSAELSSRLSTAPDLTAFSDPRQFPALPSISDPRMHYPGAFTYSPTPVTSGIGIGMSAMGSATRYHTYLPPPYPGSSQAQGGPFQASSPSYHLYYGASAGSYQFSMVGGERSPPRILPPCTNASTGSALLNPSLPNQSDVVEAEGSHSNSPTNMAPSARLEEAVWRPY

The target of the first test is T1, ETS1 (UniProt P14921).
T1 sequence: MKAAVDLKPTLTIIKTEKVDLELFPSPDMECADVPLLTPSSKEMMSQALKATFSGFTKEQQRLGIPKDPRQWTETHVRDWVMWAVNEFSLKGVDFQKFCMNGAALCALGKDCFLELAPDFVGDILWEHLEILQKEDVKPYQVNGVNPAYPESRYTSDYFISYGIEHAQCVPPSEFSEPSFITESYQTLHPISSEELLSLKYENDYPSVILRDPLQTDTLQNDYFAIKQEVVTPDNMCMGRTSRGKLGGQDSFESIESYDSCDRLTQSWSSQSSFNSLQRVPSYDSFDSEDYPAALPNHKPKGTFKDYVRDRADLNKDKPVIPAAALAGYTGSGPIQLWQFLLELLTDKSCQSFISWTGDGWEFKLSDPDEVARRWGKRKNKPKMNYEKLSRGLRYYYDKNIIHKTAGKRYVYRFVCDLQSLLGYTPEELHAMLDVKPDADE
Briefly: ETS1 binding intensity (PBM fluorescence) in presence of RUNX1, normalised to ETS1-only experiment (arbitrary fluorescence units); higher = stronger binding. As to conditions: ETS1 concentration 1 nM; RUNX1 concentration 25 nM.
On to TTACTGCCGGAACTTGGGACCTTTGTAACCACGTCT, for which the ETS1 binding intensity is 586.
For the sequence ATGTCCCCAGGAGGATGTGGTGTGTCCACAGGAGGA, the ETS1 binding intensity came out at 1650.
In the case of TCGGAGACGGCGAAAGGAAACCGCAAGGAGGCCACC, the ETS1 binding intensity worked out at 2820.
As to CCCTCAGCGGAAGTGGAAGCTGTGGTTTCCAAAGGC, the ETS1 binding intensity came to 17000.
Turning to ACTGCACGGCTGGGAGGATGTGGTCACACACGCCAC, the ETS1 binding intensity was determined as 11400.
AGTGGCAGTGCAGGAAGTGGTTTGTCTGGTACAATC: the ETS1 binding intensity is 6800.
On the same count and under the same terms, as for CGACAGAGGACACTTCCTTTTGCGGGTGGCGGCGAA, the figure is 1170; as for GCCGTCACTTCCGTCATTCAAACCGCCCGCCAATGG, 1160; as for TGGCTGTCACTTCCTGTCCCACTGTGGTTCCTGGGA, 5740.
For GAGCAGGAAGCACCCCCAGCACAGGCCTGCGGTGAG, the ETS1 binding intensity was determined as 1350.
GACATATCCTGCATTCTCAGAAAAACCACAGGCTAG: the ETS1 binding intensity came out at 1050.
As to GCTGATAAAACAGGATGTGGTAAAGAAGCCGGCCAA, the ETS1 binding intensity worked out at 18000.
On the same count and under the same terms, as for CTTGCCACACTTCCTCTTGTTTTGAACCACTATATT, the figure is 641; as for CCTCGGTTCGGAAACGGCGAAAGCAAACCGCAAGGA, 3890.
As for CTGCTGACCAAAACAGGATGTGGTCTACACAAAGTG, the ETS1 binding intensity amounted to 36600.
Take CCCAATTTCCTTTGCTCTGCTGTCTGCCAACCGCAA: the ETS1 binding intensity was 491.
Take CACCCATAGCACCCCGGAAACCACCTCCACCACCTG: the ETS1 binding intensity worked out at 2240.
On to AGATGCAGAACAGGAAGTGGTTTAGAAAGCCACTCT, for which the ETS1 binding intensity amounted to 13700.
As for TCAATAAGACAGGATGTTCTCCAACCGCATTAAGCT, the ETS1 binding intensity amounted to 22100.
In the case of GCAGCATTTCCTGACTTCTTCGCCCCTGTGGTTGCA, the ETS1 binding intensity stood at 480.
As for AGTACGATGGGAGGAAGTGGTTTGTAAGAGGAGGAC, the ETS1 binding intensity amounted to 3390.
Consider ACCTCATCCTGCTGTTCTTGTGTGTGGTTGAGCAGT, for which the ETS1 binding intensity is 432.
For the sequence GCAGAGAGATTGGCCGGATGCGGTGGCTCACGCCTT, the ETS1 binding intensity amounted to 8930.
As to CTGGGGATGTGTGACACTCAGAGAAACCACAAGGTG, the ETS1 binding intensity came out at 1390.
Regarding AGCAGCTGCCAGAGGAAGTCTGCGGTCGGAACAGGC, the ETS1 binding intensity was determined as 10800.
AACTAGAGCGTCATTTCCTGTGGGTACAAGTCCAGT: the ETS1 binding intensity was found to be 2400.
Turning to ACACAGGAAGGACGCACGCTCCCGCCCCAACCACAT, the ETS1 binding intensity was found to be 563.
For the sequence GTGGGAGCGGAAGCCTGAGCGGCCTGCGGCCTCCGG, the ETS1 binding intensity came out at 1070.
On the same count and under the same terms, the same measure for TTTGTGCCCCAACTTCCTCTGTGGCTTTTGGGTGGG: 969.
As for CTCCTTCCTGATCGGGCAGGAACTAACCACAGGAGG, the ETS1 binding intensity was 2480.
With GTGCAGGGCCCGGAAGCTCAGTGTGGTTAAAGACAT, the ETS1 binding intensity was found to be 5260.
GGGATCTACTTCCTCTCTCGGCCGCGGCCGCAGCAC: the ETS1 binding intensity was found to be 1150.
For the sequence CAGGCACACATCCGGGAGCGGCCTGCGCCGCAAGGC, the ETS1 binding intensity was found to be 661.
Same read-out and setting: the same measure for GTTCTCAGCTTCCTGTTCACAGAGAAACCTCAGACA: 1560; for TGCAATCAGGAAGCCTGCCCCTCTAGAACCACAAAA: 1210; for GGCTTCCTGCCCAACTACCAAGAAAAAGCCACAAAG: 962.
In the case of GAGTTCCGCCTCGCCGTTTGTCCCTTGCGGTACCCG, the ETS1 binding intensity came out at 620.
In the case of CTAGCTGTGGACAGGAAACGAGTGGTTTTTGTGATC, the ETS1 binding intensity amounted to 8040.
Turning to TTGACTCGGGAATGTCCGGTCGTGGTAAGCAGGGTG, the ETS1 binding intensity turned out to be 858.
As to AGGGTTACAATTTCCGTAAACCACAGAAGCAGCAGA, the ETS1 binding intensity was 979.

Another test concerns the target RUNX1 (UniProt Q01196). Briefly: RUNX1 binding intensity (PBM fluorescence) in presence of ETS1, normalised to RUNX1-only experiment (arbitrary fluorescence units); higher = stronger binding. As to conditions: RUNX1 concentration 2 nM; ETS1 concentration 25 nM. How it is done: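 Cooperative gcPBM on 36-bp genomic probes with neighbouring ETS1 and RUNX1 sites. Recombinant human RUNX1 (2 nM) was incubated alone or with ETS1 (25 nM) and detected with anti-RUNX1 antibody plus Alexa488 secondary. Values are medians over 4 replicate spots; the RUNX1+ETS1 data were normalised to the RUNX1-only data. The probes sit in constant array flanks that are not printed.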
For the sequence TTACTGCCGGAACTTGGGACCTTTGTAACCACGTCT, the RUNX1 binding intensity amounted to 875.
On to ATGTCCCCAGGAGGATGTGGTGTGTCCACAGGAGGA, for which the RUNX1 binding intensity turned out to be 875.
On to TCGGAGACGGCGAAAGGAAACCGCAAGGAGGCCACC, for which the RUNX1 binding intensity amounted to 9290.
As for CCCTCAGCGGAAGTGGAAGCTGTGGTTTCCAAAGGC, the RUNX1 binding intensity turned out to be 3570.
Regarding ACTGCACGGCTGGGAGGATGTGGTCACACACGCCAC, the RUNX1 binding intensity was determined as 1350.
For AGTGGCAGTGCAGGAAGTGGTTTGTCTGGTACAATC, the RUNX1 binding intensity was 1590.
CGACAGAGGACACTTCCTTTTGCGGGTGGCGGCGAA: the RUNX1 binding intensity is 1460.
Take GCCGTCACTTCCGTCATTCAAACCGCCCGCCAATGG: the RUNX1 binding intensity came out at 2520.
On to TGGCTGTCACTTCCTGTCCCACTGTGGTTCCTGGGA, for which the RUNX1 binding intensity was found to be 1820.
On the same count and under the same terms, the same measure for GAGCAGGAAGCACCCCCAGCACAGGCCTGCGGTGAG: 911; for GACATATCCTGCATTCTCAGAAAAACCACAGGCTAG: 2000; for GCTGATAAAACAGGATGTGGTAAAGAAGCCGGCCAA: 8590.
Take CTTGCCACACTTCCTCTTGTTTTGAACCACTATATT: the RUNX1 binding intensity turned out to be 4740.
As for CCTCGGTTCGGAAACGGCGAAAGCAAACCGCAAGGA, the RUNX1 binding intensity came out at 3120.
Consider CTGCTGACCAAAACAGGATGTGGTCTACACAAAGTG, for which the RUNX1 binding intensity turned out to be 3500.
Still for that read-out and setting: the same measure for CCCAATTTCCTTTGCTCTGCTGTCTGCCAACCGCAA: 4340.
In the case of CACCCATAGCACCCCGGAAACCACCTCCACCACCTG, the RUNX1 binding intensity was 2020.
Take AGATGCAGAACAGGAAGTGGTTTAGAAAGCCACTCT: the RUNX1 binding intensity is 2720.
For TCAATAAGACAGGATGTTCTCCAACCGCATTAAGCT, the RUNX1 binding intensity stood at 2910.
Still for that read-out and setting: as for GCAGCATTTCCTGACTTCTTCGCCCCTGTGGTTGCA, the figure is 1690; as for AGTACGATGGGAGGAAGTGGTTTGTAAGAGGAGGAC, 1490.
For the sequence ACCTCATCCTGCTGTTCTTGTGTGTGGTTGAGCAGT, the RUNX1 binding intensity was 1340.
With GCAGAGAGATTGGCCGGATGCGGTGGCTCACGCCTT, the RUNX1 binding intensity was determined as 1140.
On the same count and under the same terms, as for CTGGGGATGTGTGACACTCAGAGAAACCACAAGGTG, the figure is 1140; as for AGCAGCTGCCAGAGGAAGTCTGCGGTCGGAACAGGC, 3400; as for AACTAGAGCGTCATTTCCTGTGGGTACAAGTCCAGT, 1370.
With ACACAGGAAGGACGCACGCTCCCGCCCCAACCACAT, the RUNX1 binding intensity was determined as 1060.
For GTGGGAGCGGAAGCCTGAGCGGCCTGCGGCCTCCGG, the RUNX1 binding intensity worked out at 1040.
On to TTTGTGCCCCAACTTCCTCTGTGGCTTTTGGGTGGG, for which the RUNX1 binding intensity was 1480.
Regarding CTCCTTCCTGATCGGGCAGGAACTAACCACAGGAGG, the RUNX1 binding intensity was determined as 1130.
The same measure, in the same setting: as for GTGCAGGGCCCGGAAGCTCAGTGTGGTTAAAGACAT, the figure is 1540; as for GGGATCTACTTCCTCTCTCGGCCGCGGCCGCAGCAC, 1730; as for CAGGCACACATCCGGGAGCGGCCTGCGCCGCAAGGC, 1560.
For the sequence GTTCTCAGCTTCCTGTTCACAGAGAAACCTCAGACA, the RUNX1 binding intensity stood at 1390.
Consider TGCAATCAGGAAGCCTGCCCCTCTAGAACCACAAAA, for which the RUNX1 binding intensity came out at 892.
For the sequence GGCTTCCTGCCCAACTACCAAGAAAAAGCCACAAAG, the RUNX1 binding intensity came to 2040.
For GAGTTCCGCCTCGCCGTTTGTCCCTTGCGGTACCCG, the RUNX1 binding intensity turned out to be 2030.
For the sequence CTAGCTGTGGACAGGAAACGAGTGGTTTTTGTGATC, the RUNX1 binding intensity is 1400.
Same read-out and setting: the same measure for TTGACTCGGGAATGTCCGGTCGTGGTAAGCAGGGTG: 999.
As to AGGGTTACAATTTCCGTAAACCACAGAAGCAGCAGA, the RUNX1 binding intensity was determined as 2560.
